Common to all, as to assay: NCI-60 one-dose screen, 48 h (100 = growth as untreated, 0 = no growth, -100 = all killed)
Holding throughout (conditions): 10 µM unless noted

Assay [1] relates to SR leukemia.
Assay [2] concerns RPMI-8226 leukemia.
Assay [3] concerns OVCAR-8 ovarian.
Assay [4] concerns OVCAR-5 ovarian.
In assay [5] the test system is OVCAR-4 ovarian.
Assay [6] concerns SK-OV-3 ovarian.
The subject of assay [7] is IGROV1 ovarian.
In assay [8] the test system is OVCAR-3 ovarian.
Assay [9] has as its system HS 578T breast.
Assay [10] deals with NCI/ADR-RES ovarian.

This is part of a sample that, as a whole, favours compounds with a hit. Of some 83,000 tested, about 20% had one in any assay.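 For each line, cells grew in 96-well plates with the test compound present at a single concentration for 48 hours.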 Unmarked numbers belong to inactive results. Activity calls are given as the source filed them. Rule for the calls: active = growth percent below 10; inactive = the rest.

With `CO[C@H]1/C=C(/C)CCC[C@H](C)[C@H](O)[C@@H](C)C(=O)C(C)(C)[C@@H](O)CC(=O)O[C@@H]1/C(C)=C/c1csc(C)n1`, the growth was 19.6% in assay [1]; 14.2% in assay [2]; 26.7% in assay [3]; 34.6% in assay [4]; 63.7% in assay [5]; 5.27% (active) in [6]. For the same compound, the growth in assay [7] is 12.8%; in assay [8], -49.9% (active); in assay [9], -21.3% (active); in assay [10], -36.7% (active).
In the case of `N#Cc1c(N)nnn1Cc1cc(=O)oc2c1ccc1ccccc12`, the growth in [1] is 105%; in [2], 97.8%; in [3], 96.8%; in [4], 108%; in [5], 108%; in assay [6] it was 86%. The growth in assay [7] was 101%; in assay [8], 103%; in [9], 101%.
Regarding `C#Cc1cccc(Nc2ncnc3ccc(-c4cnc(N)nc4)cc23)c1`, the growth in [1] was 40.6%; in assay [2], 22.8%; in assay [3] it was 49.6%; in [4], 23.1%; in assay [5] it was 46.1%; in assay [6], -2.3% (active). Moreover, the growth in [7] was -26.3% (active); in assay [8], 24.1%; in [9], -7.24% (active); in [10] it was 49.8%.
Turning to `Cc1cc(=O)[nH]c2c(C#N)cnn12`, the growth was 112% in assay [1]; 101% in assay [2]; 98.7% in assay [3]; 97.7% in [4]; 111% in assay [5]; 106% in assay [6]. The growth in assay [7] is 97.2%; in assay [8], 101%; in [9], 92.6%; in [10], 102%.
For `OCc1cccc(-c2ccc3ncc(-c4nc(NC5CC5)ncc4F)n3c2)c1`, the growth in [1] was -13.5% (active); in [2], -29.8% (active); in assay [3], -2.83% (active); in assay [4], -9.98% (active); in [5], -1.5% (active); in assay [6] it was 14%. Besides, the growth in [7] is -13.3% (active); in [8], -1.89% (active); in [9], -29.8% (active); in [10] it was -3.01% (active).
Take `CCCCCCCCn1ccc2cc(NC(=O)CN3CCN(c4nc(C)cc(Cl)n4)CC3)ccc21`: the growth in assay [1] is 23.5%; in assay [2], 99.3%; in [3], 106%; in assay [4] it was 102%; in [5], 83.7%; in [6], 110%. Also, the growth in [7] is 74.4%; in [8] it was 109%; in [9], 89.9%; in assay [10], 93.2%.
Consider `Cc1ccc(CNc2ccc(Cl)cc2NCc2ccc(C)c(O)c2)cc1O`, for which the growth in assay [1] was -33% (active); in assay [2], 16%; in assay [3], 23.6%; in assay [4], 73.6%; in assay [5] it was 27.8%; in assay [6], 54.7%. In addition, the growth in [7] is 24.2%; in assay [8], 10.9%; in assay [9], 42.7%.
As to `COc1cc2c(c(OC)c1OC)-c1ccc(OC)c(=O)cc1[C@@H](NC(=O)CCl)CC2`, the growth was 36.3% in [1]; 20.3% in assay [2]; 8.53% (active) in assay [3]; 22.4% in assay [4]; 42.7% in assay [5]; 15.5% in assay [6]. The growth in [7] is 14.1%; in assay [8] it was 8.93% (active); in [9], 63.4%; in [10], -39.4% (active).
Turning to `COc1cc(N2C(=O)[C@H](O)C2c2ccc(SC)cc2)cc(OC)c1OC` (some centres undefined), the growth in [1] was 3.99% (active); in [2] it was 9.69% (active); in assay [3], 6.99% (active); in assay [4] it was 80.3%; in assay [5], 56.5%; in assay [6], 3.02% (active). For the same compound, the growth in assay [7] is 31.4%; in [8] it was -11.9% (active); in [9] it was 34.9%.
With `CC(=O)OC[C@]12CCC(C)(C)C[C@H]1[C@@]1(O)[C@H](O)C[C@@H]3[C@@]4(C)CCCNC(C)(C)[C@@H]4CC[C@@]3(C)[C@]1(C)CC2`, the growth in [1] was 99.3%; in assay [2], 107%; in assay [3] it was 111%; in assay [4], 102%; in assay [5], 120%; in assay [6], 111%. Besides, the growth in [7] is 107%; in assay [8], 119%; in [9] it was 110%.
`O=S(=O)(Nc1ccccc1)c1ccc(C2CC3(Cl)C(Cl)=C(Cl)C2(Cl)C3(Cl)Cl)cc1` (centres undefined): the growth in [1] was 18.8%; in assay [2] it was 13.8%; in assay [3], 55.6%; in assay [4] it was 60.1%; in assay [5] it was 44%; in [6], 76%. The growth in [7] is 54.8%; in [8], 26%; in [9] it was 54.8%.
Turning to `O=C(c1ccc(-c2nc(CSc3nc4ccccc4s3)no2)cc1)N1CCSCC1`, the growth is 43% in assay [1]; 47.2% in [2]; 43% in assay [3]; 117% in [4]; 69.5% in [5]; 72.6% in assay [6]. For the same compound, the growth in assay [7] was 77.6%; in [8], 78.8%; in assay [9], 106%.
Take `CCCCC(=O)c1ccco1`: the growth is 98.2% in [1]; 85.1% in assay [2]; 98.9% in [3]; 84.7% in assay [4]; 97.3% in assay [5]; 89.1% in assay [6]. In addition, the growth in assay [7] was 91.1%; in assay [8] it was 104%; in [9] it was 95.2%; in assay [10], 93.3%.

For the origin of these results see PubChem BioAssay (NCI).
